{"source": "paper PMC7819943", "about": "“Rice protein-binding microarrays: a tool to detect cis-acting elements near promoter regions in rice”", "note": "The full ranking holds about 39,000 sequences; the median of “fluorescence intensity (a.u.)” is about 4,300, and the highest 2% start at about 39,000. Shown is part of a subset that was picked to be rich in the highest values."}
{"target": "T1, OsSMF1 (Oryza sativa, UniProt Q6ZLB0 1-436)", "T1 sequence": "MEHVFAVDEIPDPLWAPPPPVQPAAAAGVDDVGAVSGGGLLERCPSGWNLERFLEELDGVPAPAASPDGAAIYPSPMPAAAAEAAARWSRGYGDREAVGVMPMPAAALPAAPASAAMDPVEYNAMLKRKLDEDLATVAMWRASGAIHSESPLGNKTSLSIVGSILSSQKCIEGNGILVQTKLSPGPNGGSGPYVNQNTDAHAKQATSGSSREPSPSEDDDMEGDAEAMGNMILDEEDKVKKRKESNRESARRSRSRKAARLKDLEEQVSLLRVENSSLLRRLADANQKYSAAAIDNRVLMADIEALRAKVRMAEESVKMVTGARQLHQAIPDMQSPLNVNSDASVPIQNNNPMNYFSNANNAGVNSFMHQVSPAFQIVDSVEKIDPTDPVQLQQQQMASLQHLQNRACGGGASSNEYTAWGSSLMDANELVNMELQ", "test": "protein-binding microarray (RPBM); PBS, 2% BSA, 51.3 ng/ul salmon testes DNA, 50 uM zinc acetate, 200 nM TF, 25 C, 1 h; high values mean tight binding", "settings": "protein: recombinant; tags: N-terminal polyhistidine and DsRed monomer fusion (pET32a); chain copies: 2; label: CyDye5-dUTP incorporated in the synthesized complementary strand; 3' TTTTT single-stranded linker to array surface; dsDNA, one strand shown", "how_it_was_run": "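The binding signal is fluorescence intensity per array feature (arbitrary units). Readings came from an Axon 4000B scanner after a washed, 2% BSA-blocked, double-stranded custom Agilent array had been incubated for 1 h at 25 °C with 200 nM protein and 50 µM zinc acetate. The protein was a Ni–NTA-purified transcription factor fused N-terminally to polyhistidine and DsRed, expressed in E. coli BL21-CodonPlus.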"}
{"sequence": "AATAAACCATGGTGTTTGTATTGGTGTGTTGGTGACTACGCGGAGTCACCTAGTGCAG", "binding signal": "3880 fluorescence intensity (a.u.)"}
{"sequence": "TCGATTCATTCGTTCCTTGGGTCGTGTCAGCATGGCCCATCGGAGTCACCTAGTGCAG", "binding signal": "11100 fluorescence intensity (a.u.)"}
{"sequence": "TTCACGCCCTGTAACATCGTGTGCATCCATCCCTCCACCGCGGAGTCACCTAGTGCAG", "binding signal": "4190 fluorescence intensity (a.u.)"}
{"sequence": "AAATCCTTGTCTTCCCACGCTGACGCTGCTGTGTCCAGGTCGGAGTCACCTAGTGCAG", "binding signal": "4530 fluorescence intensity (a.u.)"}
{"sequence": "TGGAGCTAGTCAAGTAGACAGATCATACTATTCCCCAATTCGGAGTCACCTAGTGCAG", "binding signal": "4150 fluorescence intensity (a.u.)"}
{"sequence": "TCTGCAAGCACCAACGAGAAGCCACAAATGTTCACATCACCGGAGTCACCTAGTGCAG", "binding signal": "3610 fluorescence intensity (a.u.)"}
{"sequence": "ACCCACACACCCACACCCACACGTCAAAGACCCACGGTTTCGGAGTCACCTAGTGCAG", "binding signal": "3160 fluorescence intensity (a.u.)"}
{"sequence": "ATGGGGTGGATGCGTCAGAATTTACATAGGCACGGAACGTCGGAGTCACCTAGTGCAG", "binding signal": "5800 fluorescence intensity (a.u.)"}
{"sequence": "ATTGAAAATTTTGTTTGAGTGCACATCGTGTGCATTTTATCGGAGTCACCTAGTGCAG", "binding signal": "8920 fluorescence intensity (a.u.)"}
{"sequence": "AAAATTTAATACGACGAATGTTCAAACGGTGCAAGCAAAACGGAGTCACCTAGTGCAG", "binding signal": "45000 fluorescence intensity (a.u.)"}
{"sequence": "TATAATTGCTACGTAAGCGCCACGTCAATGCCATGTCAGACGGAGTCACCTAGTGCAG", "binding signal": "15700 fluorescence intensity (a.u.)"}
{"sequence": "TGCTGATGTTGCTGCTAAAATTGCACCATTGTTGTGTAACCGGAGTCACCTAGTGCAG", "binding signal": "40700 fluorescence intensity (a.u.)"}
{"sequence": "AGCTTACTATGATACCGATGAACACGTTATGACAACAAACCGGAGTCACCTAGTGCAG", "binding signal": "3880 fluorescence intensity (a.u.)"}
{"sequence": "ATGGAGCCTGACGTGGCAGCATGTAGCTGGTCCACGTCACCGGAGTCACCTAGTGCAG", "binding signal": "27400 fluorescence intensity (a.u.)"}
{"sequence": "TTTAGTGGCAGTCTTATAATAACGATTCAAAATAGTGGCACGGAGTCACCTAGTGCAG", "binding signal": "3190 fluorescence intensity (a.u.)"}
{"sequence": "GACCCTGCCGCCCTCCATTTGGGCGGCAAGCTGACGTGGCCGGAGTCACCTAGTGCAG", "binding signal": "32700 fluorescence intensity (a.u.)"}
{"sequence": "GTTTAATGGGTTGATGTGGCATGCTTACATATAGGTTTTACGGAGTCACCTAGTGCAG", "binding signal": "5830 fluorescence intensity (a.u.)"}
{"sequence": "TCTTTAGTCCCGGTTCCTATTTAAACCGGGATTATTGTGGCGGAGTCACCTAGTGCAG", "binding signal": "47900 fluorescence intensity (a.u.)"}
{"sequence": "GGCTTAAAAGATTCGTTTCATAATTTACACGCAAACTGTACGGAGTCACCTAGTGCAG", "binding signal": "3890 fluorescence intensity (a.u.)"}
{"sequence": "CAAACCCTAGCTCATATGGTTGTAGTCTTAGCTACTATCACGGAGTCACCTAGTGCAG", "binding signal": "50500 fluorescence intensity (a.u.)"}
{"sequence": "CTGTCCATTGATCTGTCCCTGGCAGCGACGTGACGTCCCACGGAGTCACCTAGTGCAG", "binding signal": "4890 fluorescence intensity (a.u.)"}
{"sequence": "TCACACCCCATCTATGTTGTCGCTCCACATAGGCTAGGCCCGGAGTCACCTAGTGCAG", "binding signal": "3260 fluorescence intensity (a.u.)"}
{"sequence": "GAAGCCATCCACGCGGCACCATCGGACGGCTCTCGCGCCCCGGAGTCACCTAGTGCAG", "binding signal": "5210 fluorescence intensity (a.u.)"}
{"sequence": "TTTTCTTCTGTTCGTGTGCGTGCTCGCGCCTTTCTTGCTTCGGAGTCACCTAGTGCAG", "binding signal": "4250 fluorescence intensity (a.u.)"}
{"sequence": "AGAGAGGGAAGGGAGGGAGGGAGGGAGGAGGGAGAGATCTCGGAGTCACCTAGTGCAG", "binding signal": "6770 fluorescence intensity (a.u.)"}
{"sequence": "CATGTTCGTGCGCCGTCACTACAGGCACCTCGCTGTCAACCGGAGTCACCTAGTGCAG", "binding signal": "40100 fluorescence intensity (a.u.)"}
{"sequence": "TTGTGGTACGATACTAGTACTACTAGTAGACTAGTAGCAGCGGAGTCACCTAGTGCAG", "binding signal": "3260 fluorescence intensity (a.u.)"}
{"sequence": "CTAAGGGTCTAAGAGATGATGCTGTGATGAGGTGGATCATCGGAGTCACCTAGTGCAG", "binding signal": "4840 fluorescence intensity (a.u.)"}
{"sequence": "GGCTCAAAAGATTCATCTCGCGATTTCCATACAAACTGTACGGAGTCACCTAGTGCAG", "binding signal": "46300 fluorescence intensity (a.u.)"}
{"sequence": "ACCCACGCACTCACTGACGATGCAATGCGGCCATATGCTACGGAGTCACCTAGTGCAG", "binding signal": "3240 fluorescence intensity (a.u.)"}
{"sequence": "TTAACCCCGTCACGTCACCTCTCTCTCTCTCTACCGTCTCCGGAGTCACCTAGTGCAG", "binding signal": "9720 fluorescence intensity (a.u.)"}
{"sequence": "TACAGATCGATGCGACACTCTGACACGTTACGCTCTCTCTCGGAGTCACCTAGTGCAG", "binding signal": "6440 fluorescence intensity (a.u.)"}
{"sequence": "AGCATGCACCTTGATCACGGGAACGAGCTAGCGAGAGGCACGGAGTCACCTAGTGCAG", "binding signal": "3720 fluorescence intensity (a.u.)"}
{"sequence": "CATCCTAACGGATTATTCTCTCAACCCCACGAACCATTCACGGAGTCACCTAGTGCAG", "binding signal": "19200 fluorescence intensity (a.u.)"}
{"sequence": "TCCACATGCTAATTTGTGGTGTCAGATACCTGAATACTCCCGGAGTCACCTAGTGCAG", "binding signal": "41400 fluorescence intensity (a.u.)"}
{"sequence": "TTGCAGTGCCACCTCACCGCCACGTAGGATGATGACTAAGCGGAGTCACCTAGTGCAG", "binding signal": "25800 fluorescence intensity (a.u.)"}
{"sequence": "CCACCGGAAACAGGGAAGAAGAGGGGTCGAGAAAGGGGAGCGGAGTCACCTAGTGCAG", "binding signal": "4020 fluorescence intensity (a.u.)"}
{"sequence": "CTCCTCTCCCGCGCGCCACGCCCTCCCTCCCCTTCCCCTTCGGAGTCACCTAGTGCAG", "binding signal": "4060 fluorescence intensity (a.u.)"}
{"sequence": "TCCAAATCCTATGAAATTCCTATGGAAATCCACGTTGCATCGGAGTCACCTAGTGCAG", "binding signal": "7670 fluorescence intensity (a.u.)"}
{"sequence": "ACCAGCCACGTAGGCGCCACGTCAGCTAAAACCGCCTTCACGGAGTCACCTAGTGCAG", "binding signal": "19900 fluorescence intensity (a.u.)"}
{"sequence": "TTGCAAACACAGGAATTACCGTTTGATTGAACCACAGGAACGGAGTCACCTAGTGCAG", "binding signal": "12300 fluorescence intensity (a.u.)"}
{"sequence": "TATACACCACGTTTGCTGGCTTGGCTTCCTTCCACACTCCCGGAGTCACCTAGTGCAG", "binding signal": "4000 fluorescence intensity (a.u.)"}
{"sequence": "TGTTGTGCTGGTTGGTTCCAGATCTAACAGTGACAGTGCGCGGAGTCACCTAGTGCAG", "binding signal": "4380 fluorescence intensity (a.u.)"}
